Records with an inconclusive call do not appear. Unmarked numbers belong to inactive results. Active and inactive are the calls of the source. Calls follow the shape of the dose curve; as a rule, active = well fitted inhibition curve with a large enough effect; inconclusive = small, poorly fitted or top-dose-only effect; inactive = no such curve, though single readings can be large or run the other way.
Each molecule was assayed on Zika virus NS2B-NS3 protease (unlinked complex) (assay: Primary screen GU Rhodamine qHTS for Zika virus inhibitors: Unlinked NS2B-NS3 protease assay (AID 1347159; also: nearly all actives have a fitted effect of over 60% in size)). Conditions: Recombinant ZIKV NS2B-NS3 protease, Rhodamine110 substrate fluorescence; series mostly up to 107 µM; activity change, negative = inhibition: at the top concentration.
Description: Avindra Nath, Ph.D., National Institute of Neurological Disorders and Stroke (NINDS), Bethesda, MD
Radhakrishnan Padmanabhan, Ph.D., Georgetown University (GU), Washington D.C.
Zika Virus causes congenital defects, including microcephaly and is associated with Guillain-Barre syndrome, eningoencephalitis and myelitis in infected adult. […] Using a target-based approach, we hope to establish a screening paradigm to uncover novel, cell-active NS2B-NS3 protease (Zika Virus) specific inhibitors from NCATS' collection of small molecules using qHTS.
Four assay panel was created to identify potential Zika Virus inhibitors. Namely, (1) GU unlinked NS2B-NS3 AMC tagged protease qHTS, (2) GU unlinked NS2B-NS3 Rhodamine tagged protease qHTS, (3) NINDS linked NS2B-NS3 AMC tagged protease qHTS, (4) NINDS linked NS2B-NS3 Rhodamine tagged protease qHTS. Active compounds were re-acquired and re-screened to confirm inhibition. Inhibitors were further screened against various confirmatory and counterscreens in dose response format.
Early Translation Branch (ETB)
National Center for Advancing Translational Sciences (NCATS), Rockville, MD
National Institute of Health (NIH), Bethesda, Maryland
Padmanabhan lab provided the NS2B hydrophilic domain and NS3 protease domain in a noncovalent complex used for the unlinked assay. Control compound aprotinin is obtained from Thermo Scientific (#78432; Waltham, Massachusetts). Rhodamine110 substrate ([N-Cbz]-Nle-Lys-Arg-Arg-Rhod110-Arg-Arg-Lys-Nle-[N-Cbz]) was purchased from either Genscript or Bachem.
1536-well Protease (Rhodamine110 Substrate) Assay:
Briefly, 3 microL of enzyme (25 nM final concentration), in assay buffer (10 mM Tris-HCl pH 8.0 with 0.01% Tween 20) were dispensed into a 1,536-well solid-bottom black plate (Greiner Bio One, Monroe, NC). Twenty-three nL of compounds (final concentration range 7.28 nM to 114 microM) or control Aprotinin (final concentration range 3.47 nM to 114 microM) were transferred via Wako Pin-tool (Wako Automation, Richmond, VA). Samples were incubated (room temperature, protected from light) for 15 minutes followed by a 1 microL Rhodamine110 substrate addition (1.5 microM final concentration). Plates were then immediately read on a ViewLux High-throughput CCD imager (PerkinElmer, Waltham, MA) equipped with FITC fluorescence optics (480(20) nm excitation, 540(25) nm emission), then incubated (room temperature, protected from light) for 15 minutes (~15% conversion). The change in fluorescence intensity over the 15-minute reaction period was normalized against no-inhibitor and no-enzyme controls and the resulting percent inhibition data were fitted to a 4-parameter Hill equation. Aprotinin was used as intraplate control.
% is scaled to controls: 0 for no effect and ±100 for the full control effect; potency is read from the fitted curve at half-maximal effect.

First: O=C(OC[C@H]1O[C@H](O[C@]2(CO)O[C@H](CO)[C@@H](O)[C@@H]2O)[C@H](O)[C@@H](O)[C@@H]1O)c1ccc(O)cc1
Second: COC(=O)C1=COC(OC2OC(CO)C(O)C(O)C2O)C2C(COC(=O)/C=C/c3ccc(O)cc3)C(O)C(O)C12 (stereo not given)
The “activity change, negative = inhibition” value of the first is higher: 16.7% [at 57.1 µM] for the first, -26.9% [at 57.1 µM] for the second.

Compared with `CC1CCC2(C(=O)O)CCC3(C)C(=CCC4C5(C)C[C@@H](O)[C@@H](O)C(C)(CO)C5CCC43C)C2C1(C)O` (stereo not given in full), `C=C1C2(C)CC3C4(C)C=CC(=O)OC(C)(C)C4CCC3(C)C1(C(=O)OC)C(=O)C(C)(O)C2=O` (stereo not given) is higher in “activity change, negative = inhibition” value: -12.3% [at 57.1 µM] for the first, -9.16% [at 57.1 µM] for the second.

Going from `COC(=O)C1=CO[C@@H](O[C@@H]2O[C@H](CO)[C@@H](O)[C@H](O)[C@H]2O)[C@@H]2[C@@H](C)[C@@H](O)C(O)[C@H]12` (stereo not given in full) to `C[C@]1(OC(=O)/C=C/c2ccc(O)cc2)C[C@@H](O)[C@]2(O)C=CO[C@@H](O[C@@H]3O[C@H](CO)[C@@H](O)[C@H](O)[C@H]3O)C12` (stereo not given in full), the “activity change, negative = inhibition” value falls from 4.97% [at 57.1 µM] to 4.12% [at 57.1 µM].

`CC(C)C1(O)NC(=O)C(CC2(O)c3ccccc3N3C(=O)C(C)(C)NC32)n2c1nc1ccccc1c2=O` (stereo not given) was tested, and the “activity change, negative = inhibition” value was 5.38% [at 57.1 µM].

Compared with `N#Cc1cc(-c2n[nH]c(-c3ccncc3)n2)ccn1`, `CC(C)(C)NS(=O)(=O)c1ccc(-c2ccc3[nH]nc(N)c3c2)cc1` is higher in “activity change, negative = inhibition” value: 1.37% for the first, 5.09% for the second.

Going from `COc1ccc(-c2ccn(CC[C@](C)(C(=O)NO)S(C)(=O)=O)c(=O)c2)c(F)c1` to `Cc1ccc(C)c(S(=O)(=O)n2cnc3ccccc32)c1`, the “activity change, negative = inhibition” value rises from -18.5% to 0%.

Going from `CC(=O)OC1C(O)C(C)(O)C(/C=C/C(=O)O)C2(C)CCCC(C)(C)C12` (stereo not given) to `COC(=O)[C@]1(C)CCC[C@@]2(C)[C@@H]3CC[C@@H]4C[C@@]3(CC[C@@H]21)C[C@H]4C(=O)O`, the “activity change, negative = inhibition” value falls from 13.4% to -19.5%.

First: CCC1OC(=O)C(C)CC(C)C(=O)/C(C)=C/C(C)C(=O)/C=C/C1(C)O (stereo not given)
Second: CC(=O)/C=C/C1(O)C(C)=CC(=O)CC1(C)C (stereo not given)
The “activity change, negative = inhibition” value of the first is higher: 11.7% for the first, -5.16% for the second.

Compared with `FC(F)(F)c1nnc2c(Sc3ccccc3)nc3ccc(Cl)cc3n12`, `Nc1c(-c2ccccc2)nc(Cl)c2c(O)n[nH]c(=O)c12` is lower in “activity change, negative = inhibition” value: 0.809% for the first, -2.53% for the second.

Compared with `CCNC(=O)OC1CCN(c2nncc3cc(OC)c(OC)cc23)CC1`, `CCNC(=O)C1CC(F)(c2ccc(CN3CCCC3)c(F)c2)C1` (stereo not given) is higher in “activity change, negative = inhibition” value: -22.9% for the first, 11.5% for the second.

Compared with `CC(NC(=O)c1ccccc1N)C(=O)O` (stereo not given), `CC(C)CC(=O)NCCn1cc(C(=O)O)c(=O)cc1C(O)c1ccccc1` (stereo not given) is lower in “activity change, negative = inhibition” value: 5.16% for the first, -10.9% for the second.

Going from `CC(C)N(CCCNC(=O)Nc1ccc(C(C)(C)C)cc1)C[C@H]1O[C@@H](n2ccc3c(N)ncnc32)[C@H](O)[C@@H]1O` to `Nc1ncnc2c1c(COc1cccc(Cl)c1)nn2C1CCOCC1`, the “activity change, negative = inhibition” value rises from 4.4% to 17.7%.

Going from `CC/C=C/C=C/C1(C)OC(CC(CO)OC)=CC1=O` (stereo not given) to `COc1cc(/C=C/C(=O)O[C@@H]2C[C@](O)(C(=O)O)C[C@@H](O)[C@H]2O)ccc1O`, the “activity change, negative = inhibition” value falls from 4.81% to -15.3%.

Going from `Cc1nc(-c2cccnc2)sc1C(=O)Nc1ccccc1-c1cn2c(CN3CCOCC3)csc2n1` to `Cc1ncc(NC(=O)c2ccc(CN3CCN(C)CC3)c(C(F)(F)F)c2)cc1Nc1nccc(-c2cccnc2)n1`, the “activity change, negative = inhibition” value rises from -2.91% to 16.1%.

Compared with `C/C=C(/C)C(=O)OC1C(OC(C)=O)C23C(O)OC4(CCC5C6(C)CCC(OC7OC(C(=O)O)C(O)C(OC8OC(CO)C(O)C(O)C8OC8OC(C)C(O)C(O)C8OC8OCC(O)C(O)C8O)C7OC7OC(CO)C(O)C(O)C7O)C(C)(C)C6CCC5(C)C4(C)CC2OC(C)=O)C3CC1(C)C` (stereo not given), `CC1(C)CC[C@]2(C(=O)O[C@@H]3O[C@H](CO[C@@H]4O[C@H](CO[C@@H]5O[C@H](CO)[C@H](O)[C@H](O)[C@H]5O)[C@@H](O)[C@H](O)[C@H]4O)[C@@H](O)[C@H](O[C@@H]4O[C@H](CO)[C@@H](O)[C@H](O)[C@H]4O)[C@H]3O)[C@H](O)C[C@]3(C)C(=CCC4[C@@]5(C)CC[C@H](O[C@@H]6OC[C@@H](O)[C@H](O)[C@H]6O)[C@@](C)(C(=O)O)C5CC[C@]43C)[C@@H]2C1` (stereo not given in full) is higher in activity change, negative = inhibition: -1.79% [at 19.1 µM] for the first, 8.5% [at 19.1 µM] for the second.

Going from `C[C@@H]1O[C@@H](O[C@H]2[C@H](O)[C@@H](O[C@@H]3O[C@H](CO)[C@H](O)[C@H](O)[C@H]3O)[C@H](O[C@H]3CC[C@@]4(C)C(CC[C@]5(C)C4CC=C4[C@@H]6CC(C)(C)CC[C@]6(C(=O)O[C@@H]6O[C@H](CO)[C@@H](O)[C@H](O)[C@H]6O)CC[C@]45C)C3(C)C)O[C@@H]2C(=O)O)[C@H](O)[C@H](O)[C@H]1O` (stereo not given in full) to `CC1OC(OC2CCC3(C)C(CCC4(C)C3C=CC35OCC6(CCC(C)(C)CC63)CCC45C)C2(C)CO)C(OC2OC(CO)C(O)C(O)C2O)C(O)C1OC1OC(CO)C(O)C(O)C1O` (stereo not given), the “activity change, negative = inhibition” value falls from -6.8% [at 32.5 µM] to -22.5% [at 32.5 µM].

First: COC(=O)C[C@@H]1C(C(=O)O)=CO[C@@H](O[C@@H]2O[C@H](CO)[C@@H](O)[C@H](O)[C@H]2O)/C1=C\COC(=O)/C=C/c1ccc(O)c(OC)c1
Second: C/C=C1\[C@H](O[C@@H]2O[C@H](CO)[C@@H](O)[C@H](O)[C@H]2O)OC=C(C(=O)OCCc2ccc(O)cc2)[C@H]1CC(=O)OCCc1ccc(O)cc1
The “activity change, negative = inhibition” value of the first is higher: 14.1% [at 32.5 µM] for the first, -10.8% [at 32.5 µM] for the second.

Compared with `CC(=O)NC1C(OC2CCC3(C)C(CCC4(C)C3CC=C3C5CC(C)(C)CCC5(C(=O)O)C(O)CC34C)C2(C)C)OC(CO)C(O)C1O` (stereo not given), `CC1CCC2(C(=O)OC3OC(CO)C(O)C(O)C3O)CCC3(C)C(=CCC4C5(C)CCC(O)C(C)(CO)C5CCC43C)C2C1(C)O` (stereo not given) is higher in “activity change, negative = inhibition” value: 8.09% [at 32.5 µM] for the first, 13.9% [at 32.5 µM] for the second.

In the case of `CC1(C)CC[C@]2(C(=O)O[C@@H]3O[C@H](CO)[C@@H](O)[C@H](O)[C@H]3O)CC[C@]3(C)C(=CCC4[C@@]5(C)C[C@@H](O)[C@H](O)[C@@](C)(CO)C5[C@H](O)C[C@]43C)C2C1` (stereo not given in full), the “activity change, negative = inhibition” value is reported as 55.3% [at 32.5 µM].

With `CC1CC=C2C1CC1(O)C(=O)CC2(C)C1(C)CO` (stereo not given) the Potency was 35.5 µM (active).
In the case of `C=C1CCC[C@]2(C)CC[C@@](O)(C(=C)C(=O)O)C[C@@H]12`, the Potency is reported as 11.2 µM (active).
In the case of `O=C(N[C@H](Cc1ccccc1)C(=O)O)c1sc2cc(F)ccc2c1Cl`, the Potency is reported as 39.8 µM (active).
In the case of `C/C=C/C=C/C=C/C(=O)OC1C=C2C(O)OC(=O)[C@]2(O)[C@@]2(C)CCCC(C)(C)[C@H]12` (stereo not given in full), the Potency is reported as 6.31 µM (active).

Source: PubChem BioAssay (NCATS)
